# Assay outcomes: PubChem BioAssay, several laboratories
# IDE cell inh: human IDE inhibitors in live cells, primary screen, fluorescence polarization, HEK cells, FAbetaB substrate | FAbetaB cleavage | AID 434962, 2010 | inhibition, % at 5.59 µM | 320,000 tested, 0.41% active;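 active means percent inhibition above the average of all tested compounds plus 3 SD, set per screening campaign, cut at about 16% in these data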;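 further: IDE supplied by intact live HEK cells; FP after avidin binding of uncleaved biotin substrate so inhibition keeps polarization high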
# CaV13 FRET inh: Disruptors of the CACNA1D IQ motif to Ca2+-dependent inactivation inhibitor domain association, primary screening, Förster resonance energy transfer in intact living …; HEK cells, CFP/YFP FRET ICDI-IQ, plate reader, 10 min; percent FRET-ratio fall versus neutral wells; inhibition, % at 12.3 µM; 340,000 tested, 0.098% active;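 active means mean replicate inhibition of at least 30% and at least 1% of replicates passing that level; inconclusive means only one of the two criteria is met; inactive means neither criterion is met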
# PfM18AAP inh: PfM18AAP inhibitors, malaria aminopeptidase, primary screen, biochemical, QFRET, recombinant enzyme; M18 aspartyl aminopeptidase (Plasmodium falciparum 3D7); AID 1822, 2009; inhibition, % at 7.35 µM; 290,000 tested, 1.2% active; H-Glu-NHMec fluorogenic cleavage;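 active means inhibition above the campaign mean inhibition over all tested compounds plus 3 SD, cut at about 28% in these data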
# ALR H2O2 inh: inhibitors of human ALR sulfhydryl oxidase, primary screen, biochemical, H2O2 detection, HRP-luminol luminescence, single point; inhibition, % (no concentration beside the values); purified ALR, DTT oxidation; AID 485317, 2010; FAD-linked sulfhydryl oxidase ALR (Homo sapiens), P55789; 290,000 tested, 3.8% active;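 active means mean replicate inhibition above about 79%, with every replicate also reaching it, limit read from the data; inconclusive means only one of the two criteria met; inactive means mean below limit and not every replicate reaching it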
# Target sequence (P55789 whole entry, looked up): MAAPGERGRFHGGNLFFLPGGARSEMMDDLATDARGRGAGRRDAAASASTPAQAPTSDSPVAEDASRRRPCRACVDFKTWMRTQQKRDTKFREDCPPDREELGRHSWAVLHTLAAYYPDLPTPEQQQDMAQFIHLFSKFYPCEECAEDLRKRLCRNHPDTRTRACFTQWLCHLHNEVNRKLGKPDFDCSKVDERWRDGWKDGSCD
# IDE cell activ: human IDE activators in live cells, primary screen, fluorescence polarization, HEK cells, FAbeta-B substrate. 340,000 tested, 0.073% active. FAbeta-B cleavage; 0% vehicle, 100% cell-free pure enzyme wells. Insulin-degrading enzyme (Homo sapiens), P14735. activation, % at 5.96 µM;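 active means activation above the mean of all tested compounds plus 3 SD, set per screening campaign, cut at about 17% in these data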
# PolyA inhibitor: polyadenylation inhibitors in yeast reporter cells, primary screen, luminescence, S. cerevisiae | S. cerevisiae SKY197-pL101 polyadenylation reporter, beta-gal luminescence; efflux-impaired pdr1/pdr3 knockout yeast; score 100 = 6 SD above DMSO | AID 1875, 2009 | activity score, % at 12 µM | 300,000 tested, 0.02% active;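 active means lowest replicate activity score at least 50, where 100 means six control SD above control mean; inconclusive means lowest score under 50 but half or more replicates reach 50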;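 further: yeast exposed to compound for 9 h at 30 °C; higher score means more reporter readthrough which indicates perturbed polyadenylation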
# A number is an active result; n = inactive; u = inconclusive; x = no result shown. A selection: hits, their analogues and other compounds. The true share with any hit is near 4.1%.
SMILES,IDE cell inh,CaV13 FRET inh,PfM18AAP inh,ALR H2O2 inh,IDE cell activ,PolyA inhibitor
Cc1[nH]c2ccccc2c1N=Nc1ccc(F)cc1,n,n,n,98,n,n
O=c1c2ccccc2nc2n1C(CSCc1ccc(Cl)cc1)CS2 (stereo unspecified),n,x,n,x,n,n
COC(=O)/C(=N/Nc1ccccc1OC)N1CCCc2ccccc21,n,n,n,x,n,n
COC(=O)c1ccc(NC(=O)CN2CCN(c3ccccc3)CC2)cc1,n,n,n,91.8,n,n
O=C(NN1C(=O)/C(=C/c2cccc(O)c2)SC1=S)c1ccccc1O,n,n,n,99,n,n
COc1cc(C(=O)NCCCNc2nc3c(C)cc(C)cc3cc2C#N)cc(OC)c1OC,n,59,n,n,n,n
COc1ccc(C(=O)N2CCc3ccc(NC(=O)c4ccccn4)cc3C2)cc1F,x,n,n,x,n,n
Cn1c(SCC(=O)Nc2ccc(C(=O)O)cc2)nc2scc(-c3ccccc3Cl)c2c1=O,n,n,x,n,n,x
O=C(C1CC1)N1CCN=C1SCc1cccc(C(F)(F)F)c1,n,x,n,u,n,n
N=C1SC(CC(=O)Nc2ccc([N+](=O)[O-])cc2)C(=O)N1c1ccccc1 (stereo unspecified),n,n,29.1,n,x,n
CC(=O)N1CCN(C(=O)c2cccc(S(=O)(=O)NCc3ccccc3)c2)CC1,n,n,x,n,n,n
CCc1ccccc1Nc1nc(N)nc(CSc2nnnn2C)n1,n,n,n,n,n,n
Nc1ccc(-c2nc3ccccc3[nH]2)cc1,n,n,n,98.1,n,n
O=C(Cn1cnc2c(nnn2Cc2ccccc2)c1=O)NCc1ccccc1Cl,n,n,n,n,n,n
O=[N+]([O-])c1ccc2nc(C3CCCCC3)[nH]c2c1,n,n,n,97,n,n
Cc1cc(=O)[nH]c(SCc2nc3ccc([N+](=O)[O-])cc3[nH]2)n1,n,n,n,n,n,n
COc1ccc(N/N=C(\C=N\O)C(=O)c2ccc(OC)cc2)cc1,n,n,n,93.1,n,n
CCC(=O)NCCCNc1nc2c(C)cccc2cc1C#N,n,46,n,n,n,n
Cc1ccc(NC(=S)NC2CCCC2)cc1C,n,n,n,n,n,n
O=C(Nc1ccccc1OC(F)F)C1CC(=O)N(Cc2ccccc2)C1 (stereo unspecified),n,n,x,n,n,u
CCn1c(-c2ccccn2)nc2cc(S(=O)(=O)N(C)C)ccc21,n,n,n,99.0,n,n
COc1cc(C(=O)N/N=C/c2sc(=O)n(-c3ccccc3)c2Cl)cc(OC)c1OC,n,n,n,n,n,u
C=CCSc1nc(C)cc2c1C(=O)OC2,n,n,n,n,n,n
CC(C)C[C@H]1COc2cc(Br)ccc2S(=O)(=O)N1Cc1cccc(Cl)c1,x,n,x,x,x,x
O=C(COc1ncnc2ccccc12)Nc1cccc(S(=O)(=O)N2CCOCC2)c1,n,n,n,n,n,n
SMILES,IDE cell inh,CaV13 FRET inh,PfM18AAP inh,ALR H2O2 inh,IDE cell activ,PolyA inhibitor
COc1ccc(N2CCN(C(=O)CCN3C(=O)C4C5C=CC(C5)C4C3=O)CC2)cc1 (stereo unspecified),n,n,n,n,n,n
Cc1ccc(NC2CCCN(C(=O)c3cn4cccc(C)c4n3)C2)cc1C (stereo unspecified),x,n,n,99,n,n
OC(CNCCC1C=Nc2ccccc21)Cn1c2ccc(Cl)cc2c2cc(Cl)ccc21 (stereo unspecified),n,n,n,n,19,n
CCc1ccc(OCC(O)CN2CCN(c3ccc(OC)cc3)CC2)cc1 (stereo unspecified),n,n,n,94,n,n
CCOC(=O)C1(CC2CC2)CCN(Cc2cnc(N(C)C)s2)CC1,n,n,n,x,17,n
Cc1ccc(S(=O)(=O)CC(=O)Nc2nc(-c3ccccc3)cs2)cc1,n,n,n,n,n,n
CC1O[C@@H](O[C@H](C)CC/C=C/C(=O)O)C(O)C[C@H]1O (stereo partly specified),n,n,x,n,n,n
CCC(C)(C)C1CCC2(CC1)NC(=O)N(CC(=O)NC(C)CCc1ccccc1)C2=O (stereo unspecified),x,n,x,x,n,x
Cn1nnc(NCc2cc(Br)ccc2OCc2cccs2)n1,n,n,n,n,n,n
O=C(C1=C(O)C(=O)N(CCCN2CCOCC2)C1c1ccc(Cl)cc1)c1cc2ccccc2o1 (stereo unspecified),n,n,n,92,x,n
Cc1ccc2c(CC(=O)NC3CCS(=O)(=O)C3)coc2c1C (stereo unspecified),n,n,n,n,n,n
O=C(NNC(=S)NC(=O)c1ccccc1)c1ccc([N+](=O)[O-])cc1,n,n,n,99,n,n
COc1cc(/C=C(\NC(C)=O)C(=O)O)cc(OC)c1OC,n,n,n,n,x,n
COc1ccccc1/C=C/C=N/Nc1cccc(C(=O)O)c1,n,n,n,98,n,n
CCN(C)C1CN(Cc2cn(Cc3cccc(Cl)c3)nn2)S(=O)(=O)C1 (stereo unspecified),x,n,x,x,x,x
Cc1[nH]nc2c1-c1nc3ccccc3nc1C(C)(C)C2,n,n,n,99,n,n
CCCCCCSc1nc(O)c(C2OC(=O)c3c2ccc(OC)c3OC)c(=O)n1CC (stereo unspecified),n,x,n,98,n,n
COc1ccc(NC(=O)CN2CCN(c3ccccc3F)CC2)cc1,n,n,n,x,n,n
O=C(N/N=C/c1ccc(O)c(O)c1)c1cccc(S(=O)(=O)N2CCCC2)c1,n,n,x,99,n,n
CC(Sc1ccc(Cl)cc1)C(=O)N(C)CC(=O)Nc1ccc(N2CCOCC2)cc1 (stereo unspecified),n,n,x,92,n,n
COc1ccc(N2C(=O)CC(Sc3nc4ccccc4s3)C2=O)cc1OC (stereo unspecified),n,n,n,97,n,n
C[C@H](CO)N1C[C@H](C)[C@@H](CN(C)C(=O)Cc2ccccc2)OCCCC[C@H](C)Oc2ccc(NC(=O)NC3CCCCC3)cc2C1=O,x,n,x,x,x,x
COc1cc(C(C)=O)ccc1OCC(O)CN1CCN(c2ccc(C)c(C)c2)CC1 (stereo unspecified),n,n,n,98,n,n
